# Source: the OligoGym collection
# Biological target: GSTO1
# Experiment: pooled miR-30 sensor sort-seq; sequence = guide strand
# Conditions: shRNA
# Also: reference of the scale not given here.
row,Sequence,sensor-assay potency score (higher = more potent)
1,TTTCTCACTAGTAAGCAGGGCT,0.254
2,TAGGCCAGCATAGTCTTCTTTA,-0.878
3,TTTTCTTAAAGAACCACTCAGG,-0.256
4,TCTAATAAAGCTTCCTACCAAG,-0.981
5,TGAGACTGTGGGATCTTCCTTC,0.458
6,TCTAAGATCATCTTCTGGCAAG,-0.832
7,AACTCTAAGATCATCTTCTGGC,-0.0597
8,ATATTGATGACTTCATGCCTGA,-0.0136
9,TAGAGATAGAATTGCCACCAAA,-1.16
10,TATTAGTCAGAACCTCCTCTAG,-0.847
11,TAACTTCATTGCTTCCAGCCGT,-0.351
12,TTATTAGTCAGAACCTCCTCTA,-0.622

# Biological target: GTF2H5
# Experiment: as above
# Conditions: shRNA
row,Sequence,sensor-assay potency score (higher = more potent)
1,TGAATGATGAACTTCTTCCCCA,-0.103
2,TCTGCTATTACAAAGACGTGAG,0.353
3,TCTTGAATGATGAACTTCTTCC,-0.75
4,TTAATTCACCCACTCGCTCCTG,-0.542
5,AATGATGAACTTCTTCCCCAGG,-1.25
6,TATTACAAAGACGTGAGTGTCA,0.236
7,TAATTCACCCACTCGCTCCTGG,0.481
